Data on ten compounds can be found in PubChem BioAssay (Tox21).

Unmarked numbers belong to inactive results. Records with an inconclusive call do not appear. Calls of active or inactive are those of the source. Unless noted, calls come from the whole dose curve; as a rule, active = well fitted curve in the direction sought with a large enough effect in the repeat runs; inconclusive = weak or mixed curves; inactive = no such curve, though single readings can be large; an effect the other way counts as inactive or inconclusive.

The target in experiment [1] is Luciferin 4-monooxygenase (Photinus pyralis) (UniProt P08659). The experiment can be described thus: qHTS assay to identify small molecule inhibitors of firefly luciferase (AID 1224835). Note: nearly all actives have a fitted effect of over 25% in size. Note: potency is the fitted concentration of half-maximal effect. Summed up:
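Inhibition of purified Photinus luciferase is measured by luminescence. Substrate levels (D-luciferin, ATP) sit at their KM values. Each compound is tested in a concentration series.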
A general note: qHTS replaces the single test concentration by a dilution series.

Experiment [2] deals with Nuclear receptor subfamily 1 group I member 3 (Homo sapiens) (UniProt Q14994). The experiment can be described thus: qHTS assay to identify small molecule antagonists of the constitutive androstane receptor (CAR) signaling pathway (AID 1224838). Note: % is set by controls: 0 for no effect and ±100 for the full control effect; nearly all actives have a fitted effect of over 40% in size. Summed up: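 Compounds were titrated across 15 concentrations onto HepG2 cells double-stably expressing hCAR and a CYP2B6-2.2kb reporter, together with 50 nM CITCO (final). After 24 h at 37 C, luciferase activity was measured by luminescence.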

The target is the same in experiment [3]. The experiment can be described thus: qHTS assay to identify small molecule agonists of the constitutive androstane receptor (CAR) signaling pathway (AID 1224839). Note: % is set by controls: 0 for no effect and ±100 for the full control effect; nearly all actives have a fitted effect of over 15% in size. Put shortly: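 HepG2 cells stably expressing hCAR and a CYP2B6-2.2kb luciferase reporter were treated with compounds at 15 concentrations plus 0.75 uM PK11195 (final) for 24 h at 37 C; luminescence was read after ONE-Glo addition.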

Experiment [4] in a line: qHTS assay to identify small molecule antagonists of the estrogen related receptor signaling pathway with the pleiotropic PPARgamma coactivator (PGC) from Tox21 10K library (AID 1224841; call rule not given here; note: actives are mostly falling curves and most rising ones were filed inactive; nearly all actives have a fitted effect of over 50% in size; note: potency is the fitted concentration of half-maximal effect). Summed up:
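Antagonism in this quantitative HTS is taken from loss of luciferase signal in PGC/ERR cells. Cells (2,000/well) are treated with compounds in DMSO after a 6 h settling period and read by One-Glo luminescence after 18 h.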

Experiment [5] in a line: qHTS assay to identify small molecule agonists of the estrogen related receptor signaling pathway with the pleiotropic PPARgamma coactivator (PGC) from Tox21 10K library (AID 1224842). Note: % is set by controls: 0 for no effect and ±100 for the full control effect; nearly all actives have a fitted effect of over 15% in size. Summed up: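 Luminescence from One-Glo (30 min, room temperature) measured after PGC/ERR cells had 18 h at 37 C with pinned compound (23 nL in DMSO). Cells had been seeded at 2,000 per well and pre-incubated 6 h.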

The target of experiment [6] is Thyrotropin receptor (Homo sapiens) (UniProt P16473). The experiment can be described thus: qHTS assay to identify small molecule agonists of the thyroid stimulating hormone receptor (TSHR) signaling pathway (AID 1224843; calls by dose curve; note: % is set by controls: 0 for no effect and ±100 for the full control effect; nearly all actives have a fitted effect of over 45% in size). Put shortly: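 Screening of the Tox21 10K collection used HEK293 cells engineered with TSHR at 800 cells per well. After a 30-min room-temperature compound exposure, HTRF cAMP reagents were added and fluorescence recorded 1 h later.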

Experiment [7] in a line: qHTS assay to identify small molecule agonists of H2AX - cell viability counter screen (AID 1224847; calls by dose curve; note: nearly all actives have a fitted effect of over 30% in size; note: potency is the fitted concentration of half-maximal effect; for activity change, negative = cytotoxicity: top concentration of the series differs between compounds; % is set by controls: 0 for no effect and ±100 for the full control effect). Put shortly:
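Wild-type CHO-K1 cells (10% FBS medium) were plated overnight at 37C, exposed to compounds at 15 concentrations for 3 hr at 37C (0.76% DMSO final), and viability was read as CellTiter-Glo luminescence after 30 min at room temperature.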

Experiment [8] is described as follows: qHTS assay to identify small molecule antagonists of the estrogen related receptor (ERR) signaling pathway from Tox21 library (AID 1224848). Note: potency is the fitted concentration of half-maximal effect; nearly all actives have a fitted effect of over 50% in size. Put shortly: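 Antagonist-mode screen of the Tox21 10K library in an NTP-provided ERR reporter cell line; 18 h compound exposure at 37 C, luminescence measured with ONE-Glo.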
A short description of experiment [9]: qHTS assay to identify small molecule agonists of the estrogen related receptor (ERR) signaling pathway from Tox21 library (AID 1224849; calls by dose curve; note: % is set by controls: 0 for no effect and ±100 for the full control effect; nearly all actives have a fitted effect of over 15% in size). The note with it: ERR reporter cell line, ONE-Glo luciferase, 18 h. Summed up:
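Agonist signal is luciferase luminescence from an ERR reporter cell line treated 18 h at 37 C with DMSO-dissolved compounds, read 30 min after ONE-Glo addition at room temperature.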

The nature of experiment [10]: A CellTox Green Cytotoxicity Assay to monitor cytotoxicity in HEK293 cells - 0 hour (AID 1224869). Note: % is set by controls: 0 for no effect and ±100 for the full control effect; nearly all actives have a fitted effect of over 50% in size. Summed up: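 Cytotoxicity was tracked continuously in HEK293 cells by a DNA-binding dye excluded from viable cells. Compounds were transferred in DMSO 5 h after seeding; fluorescence was recorded at intervals up to 40 h.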
Experiment [11] in a line: qHTS assay to identify small molecule agonists of the constitutive androstane receptor (CAR) signaling pathway - cell viability counter screen (AID 1224836). For viability change, negative = cytotoxic: % is set by controls: 0 for no effect and ±100 for the full control effect. Note: nearly all actives have a fitted effect of over 45% in size. Note: potency is the fitted concentration of half-maximal effect. Summed up: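 HepG2 cells stably carrying hCAR and a CYP2B6-2.2kb reporter were plated 4 h, then given compounds at 15 concentrations plus PK11195 (final 0.75 uM). After 23 h at 37 C, viability was read by CellTiter-Fluor fluorescence.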

Experiment [12] in a line: qHTS assay to identify small molecule antagonists of the constitutive androstane receptor (CAR) signaling pathway - cell viability counter screen (AID 1224837). Note: nearly all actives have a fitted effect of over 45% in size. Note: potency is the fitted concentration of half-maximal effect. Summed up: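 Multiplexed cytotoxicity read-out for the CAR antagonist screen: double-stable HepG2-CYP2B6-hCAR cells co-treated with 50 nM CITCO (final) and compound over 15 concentrations, incubated 23 hr, then assessed by CellTiter-Fluor fluorescence.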

The nature of experiment [13]: qHTS assay to identify small molecule antagonists of the estrogen related receptor signaling pathway with the pleiotropic PPARgamma coactivator (PGC) from Tox21 10K library - cell viability counter screen (AID 1224840; active = well fitted cell-killing curve with a large enough effect in the repeat runs, not every such curve was filed as active; note: nearly all actives have a fitted effect of over 40% in size; note: potency is the fitted concentration of half-maximal effect). Summed up:
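Step one, plate 2,000 PGC/ERR cells per well; step two, incubate 6 h at 37 C/5% CO2; step three, pin-transfer compounds; step four, incubate 17.5 h; step five, add CellTiter-Fluor and read fluorescence after 30 min.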

The nature of experiment [14]: qHTS assay to identify small molecule agonists of H2AX (AID 1224845; active = well fitted activation curve with a large enough effect in the signal ratio in the repeat runs, not every such curve was filed as active; the % refers to the signal ratio; note: % is set by controls: 0 for no effect and ±100 for the full control effect). Put shortly: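 Phospho-H2AX Ser139 measured by HTRF (ex 320 nm; em 665 and 620 nm) after 24 hr antibody incubation. Compounds, 15 concentrations, 0.76% DMSO, were applied to CHO-K1 cells for 3hr at 37C before lysis.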
A short description of experiment [15]: qHTS assay to identify small molecule agonists of the hypoxia (HIF-1) signaling pathway (AID 1224846; active = well fitted activation curve with a large enough effect in the signal ratio in the repeat runs, not every such curve was filed as active; the % refers to the signal ratio; note: % is set by controls: 0 for no effect and ±100 for the full control effect). Put shortly:
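Steps: seed ME-180 HRE-bla cells (2,000/well, 0.5% dialyzed FBS); incubate 5 hrs at 37C; pin-transfer compounds or DMSO; incubate 17 hrs; add LiveBLAzer B/G substrate CCF4-AM; measure reporter activation by FRET.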

A short description of experiment [16]: qHTS RealTime-Glo MT Cell Viability Assay in HepG2 cells - 24 hour (AID 1224867). Note: % is set by controls: 0 for no effect and ±100 for the full control effect; nearly all actives have a fitted effect of over 50% in size. Summed up: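 Tox21 10K library screened in qHTS format on HepG2 cells carrying RealTime-Glo reagents. Compounds were added after a 5 h preincubation, and the luminescent signal from continuous culture was measured repeatedly during 40 h treatment.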
Experiment [17] can be described thus: qHTS RealTime-Glo MT Cell Viability Assay in HEK293 cells - 32 hour (AID 1224868). Note: nearly all actives have a fitted effect of over 50% in size. Note: potency is the fitted concentration of half-maximal effect. Summed up: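 Luminescence generated by NanoLuc from substrate produced by living HEK293 cells served as the viability signal. Each value reflects the reading at its stated time point during continuous 40 h compound exposure at 37 C.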
Experiment [18] can be described thus: qHTS RealTime-Glo MT Cell Viability Assay in HepG2 cells - 40 hour (AID 1224870). Put shortly: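 Real-time viability: cells seeded at 600 per well together with NanoLuc and cell-permeant prosubstrate, compounds added after 5 h incubation. Luminescence tracked at 0, 8, 16, 24, 32 and 40 h of exposure.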
Experiment [19] can be described thus: qHTS assay to identify small molecule agonists of the hypoxia (HIF-1) signaling pathway - cell viability counter screen (AID 1224844; calls by dose curve). Put shortly:
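Tox21 10K compounds were added to HRE-bla ME-180 cells (0.5% dialyzed FBS) and incubated 17 hrs at 37C; ATP-based CellTiter-Glo luminescence then reported cell viability in the same wells.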

Thyrotropin receptor (Homo sapiens), sequence (P16473 whole entry, looked up): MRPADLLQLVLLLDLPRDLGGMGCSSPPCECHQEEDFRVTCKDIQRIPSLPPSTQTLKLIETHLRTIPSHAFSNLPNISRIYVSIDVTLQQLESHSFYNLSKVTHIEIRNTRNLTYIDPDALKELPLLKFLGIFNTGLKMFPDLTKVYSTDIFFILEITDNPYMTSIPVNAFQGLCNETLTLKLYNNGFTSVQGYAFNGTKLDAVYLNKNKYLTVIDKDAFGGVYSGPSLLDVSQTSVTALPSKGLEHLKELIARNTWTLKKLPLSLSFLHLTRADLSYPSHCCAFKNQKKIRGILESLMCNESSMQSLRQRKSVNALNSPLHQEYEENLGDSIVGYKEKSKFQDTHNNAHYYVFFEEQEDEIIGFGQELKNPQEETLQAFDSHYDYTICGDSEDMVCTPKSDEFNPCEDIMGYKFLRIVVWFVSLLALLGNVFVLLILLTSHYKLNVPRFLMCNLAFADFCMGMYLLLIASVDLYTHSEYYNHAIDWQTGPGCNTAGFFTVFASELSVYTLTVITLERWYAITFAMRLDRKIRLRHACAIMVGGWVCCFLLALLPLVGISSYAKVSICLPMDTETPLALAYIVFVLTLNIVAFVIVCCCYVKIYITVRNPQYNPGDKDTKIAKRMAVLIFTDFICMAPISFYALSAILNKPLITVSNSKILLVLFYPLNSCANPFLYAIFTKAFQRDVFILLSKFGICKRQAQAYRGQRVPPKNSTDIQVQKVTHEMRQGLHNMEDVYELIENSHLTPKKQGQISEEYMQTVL
Luciferin 4-monooxygenase (Photinus pyralis), sequence (P08659 whole entry, looked up): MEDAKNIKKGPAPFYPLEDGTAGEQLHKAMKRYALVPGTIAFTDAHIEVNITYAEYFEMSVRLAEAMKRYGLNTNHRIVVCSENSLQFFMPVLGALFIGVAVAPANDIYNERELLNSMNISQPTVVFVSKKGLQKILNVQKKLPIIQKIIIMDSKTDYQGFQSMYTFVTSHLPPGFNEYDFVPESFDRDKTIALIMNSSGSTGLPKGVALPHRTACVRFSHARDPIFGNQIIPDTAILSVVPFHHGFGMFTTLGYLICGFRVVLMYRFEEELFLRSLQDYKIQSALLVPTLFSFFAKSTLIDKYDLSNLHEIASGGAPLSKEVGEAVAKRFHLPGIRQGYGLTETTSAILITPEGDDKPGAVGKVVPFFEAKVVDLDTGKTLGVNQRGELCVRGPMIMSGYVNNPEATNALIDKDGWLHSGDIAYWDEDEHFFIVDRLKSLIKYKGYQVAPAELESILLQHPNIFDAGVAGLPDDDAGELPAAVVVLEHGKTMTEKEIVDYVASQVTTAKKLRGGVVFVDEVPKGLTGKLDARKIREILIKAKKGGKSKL
Nuclear receptor subfamily 1 group I member 3 (Homo sapiens), sequence (Q14994 whole entry, looked up): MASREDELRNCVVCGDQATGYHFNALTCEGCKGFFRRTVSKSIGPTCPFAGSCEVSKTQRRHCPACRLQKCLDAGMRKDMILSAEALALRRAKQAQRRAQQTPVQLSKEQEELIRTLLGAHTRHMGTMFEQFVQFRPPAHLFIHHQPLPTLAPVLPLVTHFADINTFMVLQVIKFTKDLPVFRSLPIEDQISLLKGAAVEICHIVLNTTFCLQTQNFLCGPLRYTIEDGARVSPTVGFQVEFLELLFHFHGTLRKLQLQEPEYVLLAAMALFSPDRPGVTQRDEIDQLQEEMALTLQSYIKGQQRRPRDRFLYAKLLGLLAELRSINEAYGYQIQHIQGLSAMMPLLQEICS

As for `COC(=O)C1=C(C)NC(C)=C(C(=O)OCCN2CCN(C(c3ccccc3)c3ccccc3)CC2)C1c1cccc([N+](=O)[O-])c1` (centres undefined), the Potency result in [1], in experiment [2], in experiment [3], in [5], in [6] and in [7] was “inactive” throughout. Also, the Potency result in experiment [10] is “inactive”. The Potency was 9.44 µM (active) in experiment [4] and 11.9 µM (active) in [8]. Moreover, the activity change, positive = activation in experiment [9] (at 42.5 µM (top of the series)) is -44.8%.
With `C=Cc1ccccc1C=C`, the Potency result in experiment [1], in [11], in experiment [12], in experiment [13], in [6] and in experiment [14] was “inactive” throughout. Also, the Potency entry in experiment [15], in experiment [7], in experiment [16], in experiment [17], in [10] and in experiment [18] was “inactive” each time.
In the case of `COc1cc2nc(N3CCN(C(=O)c4ccco4)CC3)nc(N)c2cc1OC`, the viability change, negative = cytotoxic in experiment [11] is -2.7% [at 19 µM]. Also, the activity change, negative = cytotoxicity is -2.45% [at 19 µM] in experiment [12], -2.17% [at 31.6 µM] in experiment [7] and -23% [at 15.8 µM] in experiment [16]. Also, in experiment [2], the activity, negative = inhibition was 3.26% [at 19 µM]. Further, the activation is 0.371% [at 19 µM] in experiment [3] and -0.792% [at 19 µM] in [6]. For the same compound, the activity change, negative = cytotoxic in experiment [17] was -17.7% [at 15.8 µM]. Moreover, in experiment [10], the cytotoxicity was 2.18% [at 15.8 µM].
Turning to `O=C1CCc2cc(OCCCCc3nnnn3C3CCCCC3)ccc2N1`, the Potency result in experiment [1], in [11], in experiment [12], in experiment [13], in [14] and in experiment [7] was “inactive” each time. Further, the Potency result in [16], in experiment [10] and in experiment [18] was “inactive” in each case.
With `O=S(=O)(O)c1ccc(N=Nc2c(O)ccc3ccccc23)cc1`, the Potency in [1] was 35.6 µM (active); in [12] it was 30.6 µM (active); in experiment [13], 48.6 µM (active). Further, the Potency entry in experiment [2], in experiment [3], in [15] and in experiment [10] was “inactive” in each case.
`COC(=O)Nc1nc2ccc(C(=O)c3ccccc3)cc2[nH]1`: the Potency entry in experiment [11], in experiment [12], in [2], in [13], in experiment [6] and in [15] was “inactive” in each case. Moreover, the Potency result in [7], in experiment [16], in [10] and in experiment [18] was “inactive” in each case. Further, in experiment [17], the Potency is 0.848 µM (active).
As to `CCCCN(CCCC)CC(O)c1cc(Cl)cc2c1-c1ccc(Cl)cc1/C2=C/c1ccc(Cl)cc1` (centres undefined), the Potency entry in experiment [1], in [11], in [2], in [4], in [5] and in experiment [6] was “inactive” each time. Besides, the Potency result in experiment [19], in [15], in experiment [17] and in [10] was “inactive” each time. The activity change, positive = activation in [9] (at 42.5 µM (top of the series)) was -23.2%.
On to `Oc1cc(Cl)cc(Cl)c1Cl`, for which the Potency entry in [11], in [12], in [2], in experiment [3], in experiment [6] and in experiment [14] was “inactive” each time. The Potency entry in [15], in [16] and in experiment [18] was “inactive” in each case. For the same compound, the Potency in experiment [7] is 51.7 µM (active).
With `O=C(Nc1ccc2c(O)c(N=Nc3ccc(N=Nc4ccc(S(=O)(=O)O)cc4)cc3)c(S(=O)(=O)O)cc2c1)c1ccccc1`, the Potency is 35.6 µM (active) in experiment [1]; 24.3 µM (active) in experiment [11]; 27.3 µM (active) in experiment [12]; 24.3 µM (active) in experiment [13]; 27.3 µM (active) in experiment [4]; 50.5 µM (active) in experiment [7]. Further, the Potency result in [5], in experiment [6], in [19], in experiment [17] and in [10] was “inactive” each time. Further, the activity change, positive = activation in [9] (at 92.4 µM (top of the series)) was -30%.
With `CCn1c2ccccc2c2cc([N+](=O)[O-])ccc21`, the Potency result in experiment [1], in [11], in experiment [12], in experiment [13], in [19] and in experiment [16] was “inactive” throughout. For the same compound, the Potency entry in experiment [10] and in experiment [18] was “inactive” in each case.
